Data on 14 molecules can be found in PubChem BioAssay (NCI).

What all share (test): NCI-60 one-dose screen, 48 h (100 = growth as untreated, 0 = no growth, -100 = all killed)
Test [1] deals with NCI-H226 lung. The note with it: 10 µM unless noted.
The subject of test [2] is NCI-H322M lung. The note with it: 10 µM unless noted.
For test [3], the system named is HOP-62 NSCLC. To be noted: 10 µM unless noted.
Test [4] relates to NCI-H460 lung. To be noted: 10 µM unless noted.
Test [5] has as its system A549/ATCC NSCLC. The note with it: 10 µM unless noted.
For test [6], the system named is 786-0 renal. To be noted: 10 µM unless noted.
Test [7] relates to NCI-H522 lung. To be noted: 10 µM.
Test [8] has as its system COLO 205 colon. To be noted: 10 µM unless noted.
Test [9] concerns HOP-92 NSCLC. The note with it: 10 µM.

Molecules are shown by their SMILES. Several values for one entry are separate records, joined by “and”; a condition that tells them apart may be missing. Equal entries are not always repeated. This is part of a sample that, as a whole, favours compounds with a hit. Of some 83,000 tested, about 20% had one in any assay.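 Method: cells in 96-well plates; compound added at one concentration; 48 h incubation; percent growth measured; values under 10 scored active.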 Activity calls are given as the source filed them.

In the case of `NC(=O)NCCCC(N)C(=O)O` (stereo not drawn), the growth is 98.2% (inactive) in [1]; 88.6% (inactive) in test [2]; 98.4% (inactive) in [3]; 108% (inactive) in [4]; 104% (inactive) in test [5]; 101% (inactive) in test [6].

On to `COc1ccc2cc1Oc1ccc(cc1)C[C@H]1c3cc(c(OC)cc3CCN1C)Oc1c(OC)c(OC)cc3c1[C@H](C2)N(C)CC3`, for which the growth in test [1] is 113% (inactive); in test [2], 52.6% (inactive); in test [3], 17.7% (inactive); in test [4], 44.9% (inactive); in [7] it was 1.42% (active); in test [5] it was 39.6% (inactive). Also, the growth is 46.3% (inactive) in [6] and 44.8% (inactive) in [8].

Take `Cc1ccc(S(=O)(=O)c2ccccc2)cc1`: the growth in [1] was 85.6% (inactive); in test [2], 57.1% (inactive); in test [3], 44.2% (inactive); in test [9] it was 58.7% (inactive); in test [5], 41.7% (inactive); in [8], 18.4% (inactive).

`CC1=C/C(O)CC(=O)Cc2nc(co2)C(=O)N2CCC=C2C(=O)OC(C(C)C)C(C)/C=C\C(=O)NC/C=C\1` (stereo not drawn): the growth was 82.9% (inactive) in test [1]; 102% (inactive) in [2]; 102% (inactive) in test [4]; 88.7% (inactive) in [9]; 21.8% (inactive) in test [7]; 83% (inactive) in test [5]. Moreover, the growth in test [6] was 2.53% (active).

For the molecule `Cc1ccc(=O)[nH]n1`, the growth was 102% (inactive) and 100% (inactive) in [1]; 104% (inactive) and 103% (inactive) in test [2]; 110% (inactive) and 91.9% (inactive) in [3]; 85.1% (inactive) in test [9]; 108% (inactive) and 96.2% (inactive) in test [7]; 102% (inactive) and 91.4% (inactive) in test [5]. Moreover, the growth in test [6] was 111% (inactive); in test [8], 111% (inactive) and 115% (inactive).

For the molecule `COc1ccc(C(=O)CC(c2ccccc2)C(C#N)c2ccccc2)cc1` (stereo not drawn), the growth in [1] is 81.1% (inactive); in test [2], 103% (inactive); in test [3], 98.3% (inactive); in [9] it was 67.8% (inactive); in test [7], 69.5% (inactive); in [5], 74.2% (inactive). The results for the growth in test [6] and in test [8] were 90% (inactive) and 110% (inactive), respectively.

Take `CC1CCC2(OC1)OC1CC3C4CC=C5CC(O)CCC5(C)C4CCC3(C)C1C2C` (stereo not drawn): the growth was 92.2% (inactive) in test [1]; 113% (inactive) in test [2]; 66.6% (inactive) in test [3]; 26.6% (inactive) in test [9]; 103% (inactive) in [7]; 27.3% (inactive) in [5].

In the case of `O=[N+]([O-])c1cccc(SSc2cccc([N+](=O)[O-])c2)c1`, the growth was 106% (inactive) in [1]; 116% (inactive) in test [2]; 89.8% (inactive) in test [3]; 96.8% (inactive) in [7]; 100% (inactive) in test [5]; 103% (inactive) in test [6].

In the case of `CCCCCCCCCCNC(=O)CI`, the growth was 76.7% (inactive) in test [1]; 96.8% (inactive) in test [2]; -20.8% (active) in test [3]; 101% (inactive) in test [4]; -79% (active) in [9]; 95.1% (inactive) in test [5]. Further, the growth in [6] was -81.2% (active).

For `CCOC(=O)c1c(C)cc(=O)oc1C`, the growth is 96.8% (inactive) in test [1]; 110% (inactive) in test [2]; 97.2% (inactive) in [3]; 80.7% (inactive) in test [9]; 115% (inactive) in [7]; 103% (inactive) in test [6].

For the molecule `OCC1OC(O)C(O)C(O)C1O` (stereo not drawn), the growth was 113% (inactive) in test [1]; 155% (inactive) in test [2]; 98.9% (inactive) in test [3]; 100% (inactive) in test [4]; 85.9% (inactive) in test [9]; 85.7% (inactive) in [7]. Moreover, the results for the growth in test [5] and in [6] were 108% (inactive) and 110% (inactive), respectively.

Consider `CN(C)CC1CCCCCC(CN(C)C)C1=O` (stereo not drawn), for which the growth in test [1] was 91.4% (inactive); in test [2], 116% (inactive); in [3] it was 113% (inactive); in [4], 106% (inactive); in test [9] it was 73.2% (inactive); in test [7], -42.8% (active). In addition, the values for the growth in test [5] and in test [6] were 106% (inactive) and 89.6% (inactive), respectively.

For the molecule `CCCCOC(=O)/C=C\C(=O)NC(N)=O`, the growth in [1] is 96.6% (inactive); in test [2], 96.4% (inactive); in test [3] it was 95.1% (inactive); in test [4] it was 101% (inactive); in test [7] it was -30.6% (active); in test [5], 95.8% (inactive). Further, the growth in [6] was 97.4% (inactive).

For the molecule `O=CN1CCCCC1`, the growth is 105% (inactive) in [1]; 99.4% (inactive) in test [2]; 102% (inactive) in test [3]; 120% (inactive) in test [9]; 104% (inactive) in test [7]; 122% (inactive) in [5]. Moreover, in test [6], the growth was 102% (inactive).
